Among the data in PubChem BioAssay AID1508607 (The Scripps Research Institute Molecular Screening Center, 2020) are activation values, retold here.

Out of some 2,300 compounds screened, about 20 (0.9%) were called active.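 How the source made its calls: active means mean percent activation across replicates above the counterscreen hit cutoff of 9.17%; inactive means the rest.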 This excerpt belongs to a sample that is enriched for actives.

Glucose-dependent insulinotropic receptor (Homo sapiens), sequence (Q8TDV5 whole entry, looked up): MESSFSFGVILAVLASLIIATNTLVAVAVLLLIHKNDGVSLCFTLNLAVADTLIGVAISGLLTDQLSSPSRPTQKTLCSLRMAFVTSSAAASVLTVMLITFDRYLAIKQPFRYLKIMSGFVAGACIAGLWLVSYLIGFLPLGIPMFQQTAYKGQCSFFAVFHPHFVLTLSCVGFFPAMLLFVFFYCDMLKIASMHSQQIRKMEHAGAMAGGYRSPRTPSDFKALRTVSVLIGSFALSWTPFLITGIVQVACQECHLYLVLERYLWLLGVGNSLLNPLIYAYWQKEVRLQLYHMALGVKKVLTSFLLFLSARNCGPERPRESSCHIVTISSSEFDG

This assay has as its target Glucose-dependent insulinotropic receptor (Homo sapiens) (UniProt Q8TDV5). Nature of the assay: GPR119 activators in beta-arrestin cells, confirmation, counter-screen for GPR151 activator project, cell-based, PathHunter beta-arrestin, luminescence, set 2 (AID 1508607).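 Further: 0% = median of sample wells and 100% = wells given EA reagent.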 The settings on record: 90 min, at 11.2 µM, hits give high values. In general terms: Counterscreens check selectivity or assay interference.
Turning to `COc1ccc(-c2nc3c(=O)n(C)c4ccccc4c3o2)cc1`, the activation is -4% (inactive).

For `Cc1cccc2c(N3CCCC3)nc(CNS(=O)(=O)c3ccc4c(c3)OCCO4)nc12`, the activation was -0.61% (inactive).

In the case of `CC(C)c1onc(C(=O)Nc2cc(Cl)ccc2O)c1[N+](=O)[O-]`, the activation is -3.34% (inactive).

As to `Cc1ccc(NC(=O)CN(C)S(=O)(=O)c2ccc(Br)cc2)cc1Cl`, the activation was 4.66% (inactive).

With `CCOc1ccc(S(=O)(=O)N(CC(=O)NCCSc2ccccc2)c2ccccc2)cc1`, the activation was -2.47% (inactive).

`CCC(=O)N1CCc2cc(S(=O)(=O)NCCN(CC)c3ccccc3)ccc21`: the activation is -1.16% (inactive).

Turning to `O=C(NCCSCc1ccccc1)c1ccc[nH]c1=S`, the activation was 2.53% (inactive).

With `O=S(=O)(/C=C/c1ccccc1)N1c2ccccc2C=CC1c1c[nH]c2ccccc12` (stereo not given), the activation is -5.1% (inactive).

Turning to `COc1ccc2nc(N3CCCC(C(=O)NCCCOC(C)C)C3)sc2c1` (stereo not given), the activation was 0.71% (inactive).

With `O=C1N[C@H](Cc2ccc(O)cc2)C(=O)N2CCN(Cc3cnn(-c4cccc(Cl)c4)c3)C[C@H]12`, the activation was 3.76% (inactive).

Regarding `COc1cc(/C=N/NC(=O)CCCC(=O)N/N=C/c2ccc(O)c(OC)c2)ccc1O`, the activation was -0.52% (inactive).

Take `O=C(O)c1c(CNC2CCCc3ccccc32)c2ccccc2n1Cc1ccccc1` (stereo not given): the activation was -2.12% (inactive).

Consider `CSc1ccccc1N1C(=O)CC(Sc2ccccc2C(=O)O)C1=O` (stereo not given), for which the activation is 2.04% (inactive).

With `Cc1cc(/C=C2/C(=N)N3C=CSC3=NC2=O)c(C)n1-c1ccc(Cl)cc1`, the activation was -1.56% (inactive).

With `C=CCOC(=O)c1[nH]c2c(c1C)C(=O)C(C(=O)OC)C(C)C2` (stereo not given), the activation was 2.72% (inactive).

In the case of `COc1ccc(Cn2c(C)c(C)n3c4c(=O)n(CCCO)c(=O)n(C)c4nc23)cc1`, the activation was 1.31% (inactive).

In the case of `CC(C)CC(NC(=O)C(C)NC(=O)CNC(=O)C(NC=O)C(C)C)C(=O)NC(C)C(=O)NC(C(=O)NC(C(=O)NC(C(=O)NC(Cc1c[nH]c2ccccc12)C(=O)NC(CC(C)C)C(=O)NC(Cc1c[nH]c2ccccc12)C(=O)NC(CC(C)C)C(=O)NC(Cc1c[nH]c2ccccc12)C(=O)NC(CC(C)C)C(=O)NC(Cc1c[nH]c2ccccc12)C(=O)NCCO)C(C)C)C(C)C)C(C)C` (stereo not given), the activation was 39.2% (active).

Regarding `COc1ccc(-c2nnc3sc(NC(=O)C(C)C)nn23)cc1`, the activation was -0.23% (inactive).

For the molecule `O=C(O/C(=C/c1nc2ccccc2n1Cc1cccc2ccccc12)c1ccc(Cl)cc1)c1ccc(Cl)cc1`, the activation is -1.84% (inactive).

Turning to `COC(=O)c1cn(-c2ccccc2)nc1-c1ccc(F)cc1`, the activation is 0.06% (inactive).

For the molecule `Cc1n[nH]c(C)c1S(=O)(=O)NCc1ccc(F)cc1`, the activation is -0.09% (inactive).

As to `COc1ccc(NC(=O)N2CCC(CN3CCc4ccccc4C3)CC2)cc1`, the activation is -2.3% (inactive).

For the molecule `CC(C)CC(=O)NCC1CCC2(CCN(Cc3ccccc3F)CC2)O1` (stereo not given), the activation was 2.66% (inactive).

As for `Cn1ccnc1C(=O)C1CCCN(C(=O)CCc2nnc(-c3ccccc3)o2)C1` (stereo not given), the activation was 2.54% (inactive).

Regarding `O=C(NCCCN1CCOCC1)/C(=C/c1ccc(-c2cccc(C(F)(F)F)c2)o1)NC(=O)c1ccc(Cl)cc1`, the activation was 9.32% (active).

For the molecule `CC(C)C1Nc2c(O)cc(Cl)c([N+](=O)[O-])c2C2C=CCC21` (stereo not given), the activation was 10.3% (active).

For `O=C(CC(c1ccccc1)c1ccccc1)N1CCN(c2cccc(Cl)c2)CC1`, the activation was -2.36% (inactive).

For `COc1cc(/C=C/C(=O)c2ccc(F)cc2)cc(OC)c1OC`, the activation was 0.62% (inactive).

Turning to `Cc1ccc(S(=O)(=O)N2CCN3C(=O)[C@H](Cc4ccc(Cl)cc4)NC(=O)[C@H]3C2)cc1`, the activation is 1.14% (inactive).

`COC(=O)CN1C(=O)S/C(=C/c2ccco2)C1=O`: the activation was 3.06% (inactive).

Turning to `CCN(CC)c1cc(C)c2ccccc2n1`, the activation is 1.75% (inactive).

As to `CC(C)OCCCNC(=O)CN(c1ccc(OCc2ccccc2)cc1)S(C)(=O)=O`, the activation was -1.63% (inactive).

For `COc1ccc(-n2ncc3c(Nc4cc(OC)ccc4OC)ncnc32)cc1`, the activation was 4.1% (inactive).

For `CCC(C)NC(=O)c1ccc(-n2c(=S)[nH]c3ccccc3c2=O)cc1` (stereo not given), the activation was 0% (inactive).

In the case of `COCCCNC(=O)/C(=C\c1ccco1)NC(=O)c1ccc(C)cc1`, the activation is -2.09% (inactive).

`CCOC(=O)c1cc(-c2ccccc2)sc1NC(=O)c1ccc(OC)c(OC)c1`: the activation was -1.86% (inactive).

Regarding `COc1ccc(-c2noc(CCC(=O)Nc3ccc(C)c(C)c3)n2)cc1`, the activation was 1.95% (inactive).

As to `COc1cc(NC(=O)c2onc(C)c2Cl)cc(OC)c1OC`, the activation is -1.44% (inactive).

For the molecule `Cc1[nH]c2ccc(OCc3ccccc3)cc2c1CCNC(=O)COc1ccc(F)cc1F`, the activation is -2.17% (inactive).

For the molecule `CC(=O)c1ccc(NCN2C(=O)C3CC=C(Cl)CC3C2=O)cc1` (stereo not given), the activation is 2.21% (inactive).

For the molecule `Cc1ccc2c(c1)c(=O)c1ccccc1n2CC(=O)Nc1cccc(Cl)c1C`, the activation was -2.08% (inactive).

Turning to `CCOC(CNc1ncnc2sc(C)c(C)c12)OCC`, the activation was 0.97% (inactive).

On to `c1ccc(N2CCOCC2)c(Nc2nc3ccccc3n3cnnc23)c1`, for which the activation was 0.28% (inactive).

Regarding `CC1=NNC(=O)C1CCC(=O)N/N=C(\C)c1ccc(C)cc1` (stereo not given), the activation is -4.69% (inactive).

Turning to `CC[C@@H](C(=O)C(C)[C@@H](O)[C@H](C)CCc1ccc(C)c(O)c1C(=O)O)C1OC(CC)(C2CC[C@](O)(CC)[C@H](C)O2)C[C@@H]1C` (stereo not given in full), the activation was 29.8% (active).

Consider `O=C(C1CCCN1S(=O)(=O)c1ccc(Cl)cc1)N1CCOCC1` (stereo not given), for which the activation was 2.3% (inactive).

Consider `O=C(c1cccc(S(=O)(=O)N2CCOCC2)c1)N1CCCc2ccccc21`, for which the activation is -5.28% (inactive).

For `CC(=O)c1c(C)oc2c1c1c(c3ccccc32)OCN(C2CCCC2)C1`, the activation is 2.76% (inactive).

Turning to `COc1cc(/C=C2/C(=N)N3OC(C)=CC3=NC2=O)ccc1OCCOc1ccc(C)cc1`, the activation is 2.89% (inactive).

`Cc1ccn2c(-c3csc(Nc4ccccc4)n3)c(C)nc2c1`: the activation was -1.87% (inactive).

On to `CCn1c(=O)c2cc(C(=O)Nc3ccsc3C(=O)OC)sc2c2ccccc21`, for which the activation was -1.75% (inactive).

Regarding `COc1cc2[nH]c(=O)n(CCC(=O)N3CCC(N4CCCCC4)CC3)c(=O)c2cc1OC`, the activation was -2.11% (inactive).

For the molecule `COc1ccc(C2C(C(=O)OCCc3ccccc3)=C(C)NC3=C2C(=O)CCC3)cc1O` (stereo not given), the activation is 3.23% (inactive).

In the case of `COc1ccc(CCNc2cc(C)nc(Nc3ccc(-n4ccnc4)cc3)n2)cc1`, the activation is 6.54% (inactive).

Regarding `O=C(NCc1ccco1)c1ccc2ccccc2c1`, the activation is 1.88% (inactive).

In the case of `CCc1nnc2c3c4c(sc3nc(CC)n12)CCCC4`, the activation is -1.48% (inactive).

Consider `CSc1nc2sccn2c(=O)c1C(=O)NCc1ccccc1Oc1ccccc1`, for which the activation is -1.15% (inactive).

Consider `COC(=O)c1c(OCC2CCCCO2)cc(=O)n2c1CCN(Cc1ccsc1)CC2` (stereo not given), for which the activation was 0.67% (inactive).

For the molecule `CC(C)c1ccc(Cn2ccc3c4c(N)nc(NC5CC5)nc4ccc32)cc1`, the activation is 51.2% (active).

Regarding `CCN(CC)c1ccc2cc(-c3nnc(NCc4ccc(F)cc4)s3)c(=O)oc2c1`, the activation is 0.77% (inactive).

Take `O=C(CSC1=NC(=O)C(c2ccccc2)C(=O)N1)c1ccccc1` (stereo not given): the activation is -3.69% (inactive).

As to `Nc1ncc(Br)cc1S(=O)(=O)Nc1cc(F)ccc1F`, the activation is -0.83% (inactive).

Regarding `Cc1cccc(N2CCN(C(=O)c3ccc(S(=O)(=O)c4ccc(F)cc4)c([N+](=O)[O-])c3)C(C)C2)c1` (stereo not given), the activation was 14.7% (active).

Consider `CCC(=O)N1CCN(c2ccc(NC(=O)C(C)(C)C)cc2)CC1`, for which the activation was 0.46% (inactive).

Take `Cc1cccc(NC(=O)c2c(-c3ccccc3Cl)noc2C)c1C`: the activation was 0.14% (inactive).

On to `OC(COc1ccc(CNCCc2cscn2)cc1)CN1CCc2ccccc2C1` (stereo not given), for which the activation was 3.64% (inactive).

Regarding `CCOC(=O)N1CCN(C(=O)c2ccc3c(c2)NC(=O)C(CSCc2cc(C)ccc2C)N3)CC1` (stereo not given), the activation is 2.54% (inactive).

As for `COc1ccc(CCNc2ccnc(Nc3ccc(N4CCOCC4)cc3)n2)cc1`, the activation is 10.5% (active).

`COc1ccc(-n2ncc3c(Nc4cccc(F)c4)ncnc32)cc1`: the activation is 2.73% (inactive).

As for `Cc1ccc2c(c1)NC(C)(C)c1sn(-c3ccc(C(C)C)cc3)c(=S)c1-2`, the activation was 1.46% (inactive).

For the molecule `O=C(CCCn1c(=O)[nH]c2ccccc2c1=O)NC1CCCC1`, the activation was -1.75% (inactive).

On to `CC(C)c1ccccc1OCC(=O)Nc1ccccc1Cl`, for which the activation is -0.8% (inactive).

Take `COCCNC(=O)c1cccc(OC2CCN(Cc3cc4ccccc4o3)CC2)c1`: the activation was 0.69% (inactive).

As to `CCCCNC(=O)c1ccc(C)c(N2CCCC2=O)c1`, the activation is 0.14% (inactive).

Take `CCOC(=O)c1c(NC(=O)CSc2c[nH]c3ccccc23)sc2c1CCCCC2`: the activation was 4.28% (inactive).
